# Source: PubChem BioAssay (Tox21)
# Several values for one entry are separate records, joined by “and”; a condition that tells them apart may be missing. Equal values may be shown once. Results filed as inconclusive are left out. A call without a number means that no potency is given here. The source holds several records for some structures; these can differ, active in one and inactive in another. Activity calls are given as the source filed them. Unless noted, calls come from the whole dose curve; as a rule, active = well fitted curve in the direction sought with a large enough effect in the repeat runs; inconclusive = weak or mixed curves; inactive = no such curve, though single readings can be large; an effect the other way counts as inactive or inconclusive.
# Legend:
# [1] = molecular target: Estrogen receptor (Homo sapiens) (UniProt P03372); experiment: qHTS assay to identify small molecule antagonists of the estrogen receptor alpha (ER-alpha) signaling pathway using the BG1 cell line in the presence of 0.1 nM 17-beta-estradiol (AID 1259244); note: nearly all actives have a fitted effect of over 50% in size; note: potency is the fitted concentration of half-maximal effect
# Chain of Estrogen receptor (Homo sapiens) (P03372 whole entry, looked up): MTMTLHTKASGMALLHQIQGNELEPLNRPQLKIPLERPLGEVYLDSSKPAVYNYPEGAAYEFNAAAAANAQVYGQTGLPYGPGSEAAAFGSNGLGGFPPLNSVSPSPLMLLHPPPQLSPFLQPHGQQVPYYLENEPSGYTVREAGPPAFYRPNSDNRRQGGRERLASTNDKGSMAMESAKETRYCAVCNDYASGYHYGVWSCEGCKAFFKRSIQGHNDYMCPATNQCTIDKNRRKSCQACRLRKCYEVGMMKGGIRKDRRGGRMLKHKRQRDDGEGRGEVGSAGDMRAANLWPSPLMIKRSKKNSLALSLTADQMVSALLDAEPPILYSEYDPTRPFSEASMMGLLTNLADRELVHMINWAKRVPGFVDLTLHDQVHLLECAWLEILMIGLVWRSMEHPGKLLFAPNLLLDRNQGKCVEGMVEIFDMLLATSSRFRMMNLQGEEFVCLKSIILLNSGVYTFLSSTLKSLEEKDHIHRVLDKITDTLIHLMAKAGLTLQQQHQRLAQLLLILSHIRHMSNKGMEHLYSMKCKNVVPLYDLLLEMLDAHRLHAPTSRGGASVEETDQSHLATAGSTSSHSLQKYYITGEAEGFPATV
# Method in brief: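 Luciferase signal from VM7Luc4E2 ERE-reporter cells, co-dosed with test compound and 0.1 nM final 17beta-estradiol for 22 h, read with ONE-Glo.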
# [2] = qHTS assay to identify small molecule phospholipidosis (PLD) inducers (AID 1259344; active = well fitted curve in the direction sought with a large enough effect; an effect the other way counts as inactive or inconclusive)
# Method in brief: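 Image-based: LipidTOX Red pit count/intensity per well and per cell; HepG2, 24 h compound at 37 C, PFA fixation, Hoechst counterstain.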
# [3] = qHTS assay to identify small molecule HDAC inhibitors (AID 1259364);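 note: wild-type HCT-116 cells with endogenous class I/II HDAC activity; top concentration of the series differs between compounds; nearly all actives have a fitted effect of over 45% in size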
# Method in brief: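 HCT-116 wt cells, 1,500/well, overnight attach. Compounds (DMSO) 2 h, 37 °C. HDAC-Glo I/II, 30 min RT. Luminescence.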
# [4] = qHTS assay to identify small molecule HDAC inhibitors - cell viability counter screen (AID 1259365); note: series mostly up to about 92 µM; nearly all actives have a fitted effect of over 50% in size
# Method in brief: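 Luminescence from CellTiter-Glo, developed 30min at room temperature, reports viability of wild-type HCT-116 cells treated 2hr with compounds at 37 C and 5% CO2 after overnight plating.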
# [5] = qHTS assay to identify small molecule antagonists of the sonic hedgehog signaling (Shh) pathway - cell viability counter screen (AID 1259367); note: nearly all actives have a fitted effect of over 55% in size; note: potency is the fitted concentration of half-maximal effect
# Method in brief: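 Tox21 library chemicals were tested on a Gli1-Luc NIH/3T3 clone (2,000 cells/well) stimulated by conditioned medium; viability was quantified as fluorescence from CellTiter-Fluor reagent added at 23 hr.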
# [6] = qHTS assay to identify small molecule agonists of the sonic hedgehog signaling (Shh) pathway (AID 1259368; calls by dose curve;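 note: NIH/3T3-derived 3T3Gli1-Luc cells carrying a stable Gli1-driven firefly luciferase reporter; series mostly up to about 92 µM; nearly all actives have a fitted effect of over 15% in size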)
# Method in brief: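 Following a 24 hr incubation with DMSO-dissolved compounds at 37 C, 5% CO2, Gli1-Luc NIH/3T3-derived cells received luciferase reagent for 30 min at room temperature prior to luminescence measurement.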
# [7] = molecular target: Estrogen receptor beta (Homo sapiens) (UniProt Q92731); experiment: qHTS assay to identify small molecule agonists of the estrogen receptor beta (ER-beta) signaling pathway (AID 1259377; active = well fitted activation curve with a large enough effect in the signal ratio in the repeat runs, not every such curve was filed as active; the % refers to the signal ratio)
# Chain of Estrogen receptor beta (Homo sapiens) (Q92731 whole entry, looked up): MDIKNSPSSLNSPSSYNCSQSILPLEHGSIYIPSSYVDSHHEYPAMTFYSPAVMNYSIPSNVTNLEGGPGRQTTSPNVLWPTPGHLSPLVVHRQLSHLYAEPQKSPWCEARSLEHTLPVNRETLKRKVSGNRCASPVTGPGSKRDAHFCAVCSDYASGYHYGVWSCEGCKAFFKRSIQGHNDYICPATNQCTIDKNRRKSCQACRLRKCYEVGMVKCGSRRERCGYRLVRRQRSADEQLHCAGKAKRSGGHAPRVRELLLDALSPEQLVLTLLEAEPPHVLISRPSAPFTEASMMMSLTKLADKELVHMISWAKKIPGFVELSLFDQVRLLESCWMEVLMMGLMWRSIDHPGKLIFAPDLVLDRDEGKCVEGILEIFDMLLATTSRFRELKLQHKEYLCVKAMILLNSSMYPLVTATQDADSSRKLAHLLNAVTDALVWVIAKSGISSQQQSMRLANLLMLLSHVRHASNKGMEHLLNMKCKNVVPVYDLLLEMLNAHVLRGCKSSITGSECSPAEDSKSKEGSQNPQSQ
# Method in brief: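 HEK293T ER-beta-UAS-bla; 2% charcoal-stripped FBS; cells pre-incubated 6 hr, compound 16 hr, 37C/5% CO2; LiveBLAzer B/G FRET substrate 2 h RT; fluorescence intensity read.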
# [8] = qHTS assay to identify small molecule agonists of the estrogen receptor beta (ER-beta) signaling pathway - cell viability counter screen (AID 1259380); note: nearly all actives have a fitted effect of over 30% in size; note: potency is the fitted concentration of half-maximal effect
# Method in brief: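 Compounds dissolved in DMSO were pin-transferred onto ER-beta-UAS-bla HEK293T cells that had settled 6 hr, and exposure ran 16 hr at 37C. Following the reporter read, CellTiter-Glo luminescence after 30 min at room temperature indicated cytotoxicity.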
# [9] = qHTS assay to identify small molecule antagonists of the estrogen receptor beta (ER-beta) signaling pathway - cell viability counter screen (AID 1259382); note: nearly all actives have a fitted effect of over 55% in size; note: potency is the fitted concentration of half-maximal effect
# Method in brief: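 CellTiter-Glo ATP luminescence measured after the LiveBLAzer read in the same wells; ER-beta-UAS-bla HEK293T cells, 16 hr compound treatment with 1nM 17-beta-estradiol agonist at 37C, 5% CO2.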
# [10] = molecular target: Estrogen receptor (Homo sapiens) (UniProt P03372); experiment: qHTS assay to identify small molecule agonists of the estrogen receptor alpha (ER-alpha) signaling pathway in the presence of an antagonist (AID 1259383; calls by dose curve; note: top concentration of the series differs between compounds; nearly all actives have a fitted effect of over 15% in size)
# Method in brief: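 Luminescent ERE-luciferase reporter, VM7Luc4E2 cells (endogenous ER-alpha); 10.0nM ICI-182,780 final; 15-point compound titration; 22hr at 37C; ONE-Glo, 30min RT.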
# [11] = qHTS assay to identify small molecule agonists or antagonists of the thyroid stimulating hormone receptor (TSHR) signaling pathway - wild type cell line counter screen (AID 1259384; calls by dose curve)
# Method in brief: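 Wild-type Hek293 cells, 800/well, 18 h at 37C, then compound with Ro20-1724 for 30 min RT. cAMP by HTRF (cAMP-d2/anti-cAMP cryptate), 1 h RT, fluorescence read. 15 concentrations, triplicates.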
# [12] = qHTS assay to identify small molecule agonists of the estrogen receptor alpha (ER-alpha) signaling pathway in the presence of an antagonist - cell viability counter screen (AID 1259386);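 note: cells exposed to compounds for 22 h at 37 °C before the viability read; nearly all actives have a fitted effect of over 30% in size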; note: potency is the fitted concentration of half-maximal effect
# Method in brief: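 Using estrogen-depleted VM7Luc4E2 cells, the 15-concentration compound series was applied together with 10.0nM ICI-182,780 and incubated 22hr at 37C/5% CO2. Cell viability was then scored by CellTiter-Fluor.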
# [13] = molecular target: Progesterone receptor (Homo sapiens) (UniProt P06401); experiment: qHTS assay to identify small molecule agonists of the progesterone receptor (PR) signaling pathway (AID 1346784; calls by dose curve; note: nearly all actives have a fitted effect of over 30% in size)
# Chain of Progesterone receptor (Homo sapiens) (P06401 whole entry, looked up): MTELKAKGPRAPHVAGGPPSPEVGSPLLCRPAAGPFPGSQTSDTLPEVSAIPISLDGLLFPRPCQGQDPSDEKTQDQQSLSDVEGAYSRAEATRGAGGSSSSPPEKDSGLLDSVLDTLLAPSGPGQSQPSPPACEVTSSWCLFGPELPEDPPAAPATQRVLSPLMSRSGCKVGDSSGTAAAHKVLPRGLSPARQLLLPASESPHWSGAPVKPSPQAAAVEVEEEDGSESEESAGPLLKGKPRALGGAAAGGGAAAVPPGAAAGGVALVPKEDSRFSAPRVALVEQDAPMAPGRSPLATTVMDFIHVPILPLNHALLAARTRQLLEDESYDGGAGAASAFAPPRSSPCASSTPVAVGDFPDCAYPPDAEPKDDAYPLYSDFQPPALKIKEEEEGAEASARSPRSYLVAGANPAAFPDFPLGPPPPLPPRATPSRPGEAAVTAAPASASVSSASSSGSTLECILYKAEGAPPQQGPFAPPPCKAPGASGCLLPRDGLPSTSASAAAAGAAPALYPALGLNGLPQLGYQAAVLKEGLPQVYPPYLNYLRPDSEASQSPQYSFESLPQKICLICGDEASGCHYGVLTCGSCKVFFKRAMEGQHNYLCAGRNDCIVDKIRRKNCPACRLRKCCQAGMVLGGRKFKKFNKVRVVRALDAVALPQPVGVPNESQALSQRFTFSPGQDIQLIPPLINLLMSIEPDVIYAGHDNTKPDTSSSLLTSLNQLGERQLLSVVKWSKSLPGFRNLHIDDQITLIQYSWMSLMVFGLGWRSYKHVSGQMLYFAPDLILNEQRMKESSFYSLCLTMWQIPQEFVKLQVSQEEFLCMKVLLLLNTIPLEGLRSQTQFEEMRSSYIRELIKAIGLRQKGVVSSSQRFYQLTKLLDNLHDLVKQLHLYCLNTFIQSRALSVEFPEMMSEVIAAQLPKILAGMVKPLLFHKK
# Method in brief: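 Beta-lactamase reporter read-out: after 16 hr compound treatment at 37C and a further 2 hr at room temperature with LiveBLAzer B/G FRET substrate, fluorescence was measured in PR-UAS-bla HEK 293T cells grown in 2% charcoal-stripped serum.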
# [14] = molecular target: Progesterone receptor (Homo sapiens) (UniProt P06401); experiment: qHTS assay to identify small molecule antagonists of the progesterone receptor (PR) signaling pathway (AID 1346795; active = well fitted inhibition curve with a large enough effect in the signal ratio in the repeat runs, not every such curve was filed as active; the % refers to the signal ratio; note: potency is the fitted concentration of half-maximal effect)
# Method in brief: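 Read-out is fluorescence from the LiveBLAzer B/G FRET substrate, cleaved by a UAS-controlled beta-lactamase in PR-UAS-bla HEK293T cells after 16 hr exposure to compound plus 1 nM promegestone (final), followed by 2 hr at room temperature.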
# [15] = qHTS assay to identify small molecule agonists of the sonic hedgehog signaling (Shh) pathway - cell viability counter screen (AID 1259366); note: nearly all actives have a fitted effect of over 50% in size; note: potency is the fitted concentration of half-maximal effect
# Method in brief: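 Cytotoxicity counter screen run in the same wells as the Shh reporter assay. NIH/3T3 cells carrying a Gli1 response element–driven luciferase were treated with DMSO-dissolved compounds for 24hr, and live-cell protease activity was measured with CellTiter-Fluor.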
# [16] = qHTS assay to identify small molecule antagonists of the sonic hedgehog signaling (Shh) pathway (AID 1259369; calls by dose curve; note: nearly all actives have a fitted effect of over 45% in size; note: potency is the fitted concentration of half-maximal effect)
# Method in brief: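 Read-out is luminescence from a firefly luciferase gene controlled by the Gli1 response element, in 3T3Gli1-Luc cells pre-incubated 4hr then exposed to compounds and conditioned medium for 24hr.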
# [17] = qHTS assay to identify small molecule agonists of the androgen receptor (AR) signaling pathway in the presence of an antagonist - cell viability counter screen (AID 1259379); note: nearly all actives have a fitted effect of over 25% in size; note: potency is the fitted concentration of half-maximal effect
# Method in brief: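 Each compound was tested at 15 concentrations on MDA-kb2 cells in the presence of 3.0uM nilutamide. Viability was measured by CellTiter-Fluor fluorescence after a 16 hr incubation at 37C in a CO2-free atmosphere.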
# [18] = molecular target: Androgen receptor (Homo sapiens) (UniProt P10275); experiment: qHTS assay to identify small molecule agonists of the androgen receptor (AR) signaling pathway in the presence of an antagonist (AID 1259381; calls by dose curve; note: nearly all actives have a fitted effect of over 15% in size; note: potency is the fitted concentration of half-maximal effect)
# Chain of Androgen receptor (Homo sapiens) (P10275 whole entry, looked up): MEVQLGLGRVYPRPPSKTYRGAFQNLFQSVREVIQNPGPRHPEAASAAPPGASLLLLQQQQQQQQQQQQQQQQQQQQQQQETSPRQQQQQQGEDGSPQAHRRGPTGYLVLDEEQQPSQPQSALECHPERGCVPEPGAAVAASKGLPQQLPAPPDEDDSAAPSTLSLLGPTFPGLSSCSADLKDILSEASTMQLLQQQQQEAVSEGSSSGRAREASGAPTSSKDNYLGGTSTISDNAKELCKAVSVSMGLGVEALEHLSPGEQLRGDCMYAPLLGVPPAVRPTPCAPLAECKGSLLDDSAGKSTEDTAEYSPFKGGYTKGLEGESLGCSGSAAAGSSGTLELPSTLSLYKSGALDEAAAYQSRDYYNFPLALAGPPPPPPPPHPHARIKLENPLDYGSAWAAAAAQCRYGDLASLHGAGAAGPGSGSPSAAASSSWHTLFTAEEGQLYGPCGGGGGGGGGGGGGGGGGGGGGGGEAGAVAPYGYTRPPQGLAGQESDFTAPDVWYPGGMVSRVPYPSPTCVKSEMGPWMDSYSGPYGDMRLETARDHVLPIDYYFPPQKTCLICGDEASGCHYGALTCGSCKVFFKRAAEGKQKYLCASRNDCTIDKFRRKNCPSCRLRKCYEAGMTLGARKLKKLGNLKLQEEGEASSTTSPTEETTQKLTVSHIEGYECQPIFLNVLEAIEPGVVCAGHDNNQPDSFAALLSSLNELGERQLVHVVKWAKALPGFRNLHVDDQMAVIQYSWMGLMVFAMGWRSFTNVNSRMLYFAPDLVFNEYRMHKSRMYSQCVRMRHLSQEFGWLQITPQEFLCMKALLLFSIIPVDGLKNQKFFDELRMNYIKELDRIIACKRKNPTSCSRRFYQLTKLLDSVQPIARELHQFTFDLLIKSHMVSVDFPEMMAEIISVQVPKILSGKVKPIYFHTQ
# Method in brief: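 Plated MDA-kb2 cells (3,000/well) were pre-incubated 5hr, given nilutamide (3.0uM final) or buffer, then dosed with compounds in DMSO at 15 concentrations. Luciferase activity was quantified by luminescence after 16hr at 37C.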
# [19] = molecular target: Thyrotropin receptor (Homo sapiens) (UniProt P16473); experiment: qHTS assay to identify small molecule antagonists of the thyroid stimulating hormone receptor (TSHR) signaling pathway (AID 1259385; calls by dose curve; note: nearly all actives have a fitted effect of over 20% in size; note: potency is the fitted concentration of half-maximal effect)
# Chain of Thyrotropin receptor (Homo sapiens) (P16473 whole entry, looked up): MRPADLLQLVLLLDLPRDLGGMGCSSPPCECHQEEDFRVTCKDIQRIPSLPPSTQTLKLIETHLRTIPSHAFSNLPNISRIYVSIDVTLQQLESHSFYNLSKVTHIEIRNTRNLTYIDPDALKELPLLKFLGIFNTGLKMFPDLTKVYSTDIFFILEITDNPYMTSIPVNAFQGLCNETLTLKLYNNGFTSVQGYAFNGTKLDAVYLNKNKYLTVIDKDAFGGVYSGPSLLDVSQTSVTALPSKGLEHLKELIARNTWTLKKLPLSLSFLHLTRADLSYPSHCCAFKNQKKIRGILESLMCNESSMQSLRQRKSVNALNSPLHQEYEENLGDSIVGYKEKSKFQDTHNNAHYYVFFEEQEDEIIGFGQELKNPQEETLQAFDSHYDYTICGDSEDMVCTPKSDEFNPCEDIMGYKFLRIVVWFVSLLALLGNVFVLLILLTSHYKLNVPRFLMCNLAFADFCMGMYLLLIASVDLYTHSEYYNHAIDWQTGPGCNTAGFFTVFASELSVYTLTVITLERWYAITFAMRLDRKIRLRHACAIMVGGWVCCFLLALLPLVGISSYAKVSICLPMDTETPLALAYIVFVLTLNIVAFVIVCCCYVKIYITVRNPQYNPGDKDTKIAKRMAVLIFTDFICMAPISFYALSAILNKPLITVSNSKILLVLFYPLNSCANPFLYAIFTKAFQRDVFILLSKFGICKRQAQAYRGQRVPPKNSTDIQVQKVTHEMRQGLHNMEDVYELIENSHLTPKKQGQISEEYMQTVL
# Method in brief: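 TSHR-HEK293 cells (800/well) plated 18 h, then compounds with Ro20-1724 and TSH at 1.5 ng/mL final, 30 min at room temperature. cAMP quantified by HTRF (cAMP-d2/anti-cAMP-cryptate, 1 h); 15 concentrations in triplicate.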
# [20] = molecular target: Estrogen receptor beta (Homo sapiens) (UniProt Q92731); experiment: qHTS assay to identify small molecule antagonists of the estrogen receptor beta (ER-beta) signaling pathway (AID 1259378; active = well fitted inhibition curve with a large enough effect in the signal ratio in the repeat runs, not every such curve was filed as active; the % refers to the signal ratio; note: potency is the fitted concentration of half-maximal effect)
# Method in brief: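 ER-beta-UAS-bla HEK293T cells in 2% charcoal-stripped FBS medium treated with compound plus 1nM final 17-beta-estradiol for 16 hr at 37C. Beta-lactamase reporter read by FRET substrate fluorescence after 2 hours at room temperature.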
SMILES,Potency [1],Potency [2],Potency [3],Potency [4],Potency [5],Potency [6],Potency [7],Potency [8],Potency [9],Potency [10],outcome [11],Potency [12],outcome [13],Potency [14],Potency [15],Potency [16],Potency [17],Potency [18],Potency [19],Potency [20]
CC(=O)Oc1ccc(C2(c3ccc(OC(C)=O)cc3)C(=O)Nc3ccccc32)cc1,168 nM (active),inactive,inactive,inactive,inactive,inactive,inactive,inactive,inactive,inactive,inactive,668 nM (active),inactive,inactive,–,–,–,–,–,–
O=C1NCCN1CCN1CCC(c2cn(-c3ccc(F)cc3)c3ccc(Cl)cc23)CC1,8410 nM (active),inactive,inactive,inactive,–,inactive,–,13.3 µM (active),–,inactive,inactive,inactive,inactive,–,18.8 µM (active),13.3 µM (active),15 µM (active),inactive,29.8 µM (active),–
CCN(CC)CCSC(=O)C(c1ccccc1)c1ccccc1,inactive,inactive,inactive,inactive,inactive,inactive,inactive,29.8 µM (active),inactive,inactive,inactive,inactive,inactive,inactive,inactive,23.7 µM (active),–,–,inactive,inactive
NC(=O)C(=O)N/N=C/c1ccc([N+](=O)[O-])o1,inactive,inactive,inactive,inactive,inactive,inactive,inactive,inactive,inactive,inactive,inactive,inactive,inactive,inactive,inactive,–,inactive,inactive,inactive,inactive
CCCSS/C(CCO)=C(\C)N(C=O)Cc1cnc(C)nc1N,inactive,inactive,inactive,inactive,inactive,inactive,–,26.6 µM (active),inactive,inactive,inactive,inactive,inactive,inactive,–,inactive,inactive,inactive,inactive,–
CCCCCCCCCCCCCCNCCO,inactive,inactive,inactive,inactive,inactive,inactive,–,26.6 µM (active),inactive,inactive,inactive,inactive,inactive,inactive,inactive,–,–,–,23.7 µM (active),–
Clc1ccc(C(Cn2ccnc2)OCc2c(Cl)cccc2Cl)c(Cl)c1 (stereo not drawn),inactive,inactive,inactive,inactive,inactive,inactive,–,29.8 µM (active),23.7 µM (active),inactive,inactive,–,–,4.22 µM (active),–,–,–,inactive,–,–
CN(Cc1cc(Br)cc(Br)c1N)C1CCCCC1,inactive,inactive,inactive,inactive,inactive,inactive,inactive,–,inactive,inactive,inactive,inactive,–,–,inactive,inactive,–,–,29.8 µM (active),inactive
CC(C)(C)c1cc(CCC(=O)NCCCCCCNC(=O)CCc2cc(C(C)(C)C)c(O)c(C(C)(C)C)c2)cc(C(C)(C)C)c1O,inactive,–,inactive,inactive,inactive,inactive,inactive,inactive,inactive,inactive,inactive,inactive,inactive,inactive,inactive,inactive,inactive,inactive,inactive,inactive
CC(=O)Oc1ccc(C2(c3ccc(OC(C)=O)cc3)Oc3ccccc3NC2=O)cc1,inactive,inactive,inactive,inactive,–,inactive,inactive,–,inactive,inactive,inactive,inactive,–,21.1 µM (active),inactive,8.41 µM (active),inactive,–,–,1.88 µM (active)
CCOC(=O)[C@@](C)(N)Cc1ccc(O)c(O)c1,inactive,inactive,inactive,inactive,–,–,–,inactive,inactive,inactive,inactive,inactive,inactive,inactive,inactive,–,inactive,–,–,–
CCN(CC)CCOC(=O)C1(C2CCCCC2)CCCCC1,inactive,inactive,inactive,inactive,inactive,inactive,inactive,26.6 µM (active),–,inactive,inactive,–,inactive,inactive,–,–,inactive,inactive,29.8 µM (active),inactive
O=c1cccc[nH]1,inactive,–,inactive,inactive,inactive,inactive,inactive,inactive,inactive,inactive,inactive,inactive,inactive,inactive,inactive,inactive,inactive,inactive,inactive,inactive
COc1nccnc1CC(C)C,inactive,–,inactive,inactive,inactive,inactive,inactive,inactive,inactive,inactive,inactive,inactive,–,–,inactive,inactive,inactive,inactive,inactive,inactive
CC1=C(/C=C/C(C)=C/C=C/C(C)=C/C(=O)Nc2ccc(O)cc2)C(C)(C)CCC1,28 µM (active) and 13.3 µM (active),inactive,inactive,inactive,28 µM (active) and 21.1 µM (active),inactive,–,62.7 µM (active) and 26.6 µM (active),–,inactive,inactive,31.4 µM (active) and 13.3 µM (active),–,–,31.4 µM (active) and 21.1 µM (active),–,49.8 µM (active) and 23.7 µM (active),8.85 µM (active) and inactive,inactive,–
